This is a sample that favours compounds with a hit; in the whole collection about 6.8% have one here.
MCF10A rerep = DNA re-replication induction in MCF 10a cells | MCF 10A DNA re-replication, Hoechst nuclear intensity, 48 h | Potency, µM (highest dose often 46.1 µM), actives largely listed as activators | actives 2.9% (n = 350,000); note: nearly all actives have a fitted effect of over 50% in size
KB-3-1 tox = kills parental KB-3-1 adenocarcinoma cells | KB-3-1 viability, CellTiter-Glo ATP luminescence, 72 h | Potency, µM (top dose mostly 46.1 µM), most hits filed as cytotoxic | actives 1.4% (n = 400,000) | AID 1347075; note: nearly all actives have a fitted effect of over 60% in size
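Cells are dispensed, compounds pinned in, plates held at 37 °C for 72 h, then CellTiter-Glo is added and luminescence read after 10 minutes. Cell line: parental KB-3-1 in phenol-red-free DMEM, 10% FBS.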
KB-V1 MDR tox = KB-V1 MDR subline cytotoxicity. actives 3.4% (n = 400,000). Potency, µM (doses to about 46.1 µM), actives largely listed as cytotoxic. KB-V1 MDR cells viability, CellTiter-Glo, 72 h. AID 1347076; note: nearly all actives have a fitted effect of over 60% in size
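KB-V1 MDR subline cells in DMEM (phenol-red free, 10% FBS) exposed to compounds in qHTS concentration series for 72 h at 37 degrees C. Viability read by CellTiter-Glo luminescence; concentration-effect curves fitted after normalization and correction.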
PINK1 expr mod = PINK1 expression modulation; PINK1 immunofluorescence, high-content cytometry, 24 h; Potency, µM (titrated, usually from 76.6 µM), hits mostly activators; actives 0.2% (n = 410,000); AID 624263; active = well fitted activation curve with a large enough effect; inconclusive = small, poorly fitted or top-dose-only effect; cell line not stated here; note: nearly all actives have a fitted effect of over 65% in size
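Readout is PINK1 immunofluorescence, quantified alongside mitochondrial, cell and nuclear markers by laser-scanning microplate cytometry. Cells from a stable line were exposed to compound titrations (5 concentrations) for 24 hours, with CCCP controls.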
SW480 rereplic = inducers of DNA re-replication in SW480 colon cancer cells; SW480 DNA re-replication, Hoechst DNA content imaging, 48 h; Potency, µM (top dose mostly 46.1 µM), actives largely listed as activators; actives 1.8% (n = 340,000); note: nearly all actives have a fitted effect of over 55% in size
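Image-based DNA-content assay: after two days of treatment, nuclei were labelled with the DNA dye Hoechst and imaged, and hits were compounds raising the count of nuclei showing high fluorescence intensity.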
TSG101-PTAP inh = blocks PTAP/TSG101 interaction to inhibit HIV-1 budding | Fluorescence polarization, FITC-PTAP peptide / Tsg101 binding | Potency, µM (series often up to 115 µM), actives largely listed as inhibitors | 340,000 tested, under 10 active | AID 493005; active = well fitted inhibition curve with a large enough effect in the main read-out, with a control signal flat, not every such curve was filed as active; inconclusive = small, poorly fitted or top-dose-only effect, or effect the other way, or a change in a side signal; inactive = no such curve, though single readings can be large or run the other way
Target sequence (Q99816 whole entry, looked up): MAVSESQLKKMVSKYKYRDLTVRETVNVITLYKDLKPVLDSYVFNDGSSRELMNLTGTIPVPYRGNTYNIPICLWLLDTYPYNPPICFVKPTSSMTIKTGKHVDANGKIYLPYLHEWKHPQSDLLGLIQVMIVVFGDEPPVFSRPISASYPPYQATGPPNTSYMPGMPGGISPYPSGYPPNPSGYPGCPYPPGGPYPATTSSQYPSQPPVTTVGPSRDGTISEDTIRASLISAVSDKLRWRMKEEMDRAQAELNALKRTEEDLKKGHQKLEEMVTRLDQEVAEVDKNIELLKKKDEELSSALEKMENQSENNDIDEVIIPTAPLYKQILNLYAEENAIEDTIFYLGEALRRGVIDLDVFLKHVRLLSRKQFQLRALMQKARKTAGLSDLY
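Tsg101 binding domain (10 uM final) was mixed with compound and a FITC-labeled PTAP peptide (50 nM final) in HEPES pH 7.5 buffer with NaCl, Tween 20, EDTA and TCEP; fluorescence polarization was read after 20 min at r.t.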
A number is an active result; . = inactive; ? = inconclusive; / = no result shown; [ ] = another dose, or the depositor's remark. Unless noted, calls come from the whole dose curve; as a rule, active = well fitted curve in the direction sought with a large enough effect; inconclusive = small, poorly fitted or top-dose-only effect, or another doubt; inactive = no such curve, though single readings can be large; an effect the other way counts as inactive or inconclusive.

SMILES | MCF10A rerep | KB-3-1 tox | KB-V1 MDR tox | PINK1 expr mod | SW480 rereplic | TSG101-PTAP inh
CC1=C(C)/C(=N\OS(=O)(=O)c2ccccc2)C=CC1=O | ? | 11µM | 16µM | . | 10µM | .
CC(C)(C)C(=O)Nc1ccc(C(=O)N/N=C/c2ccccc2OC(=O)c2ccc(Cl)cc2)cc1 | . | . | . | . | 2.59µM | .
COc1ccc2oc(=O)c(C(=O)N3CCN(c4ccc(C)cc4)CC3)cc2c1 | / | . | . | . | / | /
O=C(/C=C/c1ccccc1)NC(NC(=S)Nc1ccc(Cl)cc1Cl)C(Cl)(Cl)Cl (stereo not given) | 12µM | . | ? | 10µM | ? | .
Cc1ccc(NC(=O)c2cnn3c(C(F)F)cc(-c4ccccc4)nc23)cc1F | / | . | ? | . | / | /
COC(=O)N1CCC2(CCN(Cc3ccccc3OC)CC2)CC1 | / | / | / | . | / | /
COc1ccccc1NC(=O)Nc1cnccn1 | . | ? | 4.1µM | . | . | .
CCOc1cc(CNCCSc2nnnn2-c2ccccc2)ccc1OC | / | . | . | . | / | /
CCc1sc(NC(=O)CN2CCC(C(N)=O)CC2)nc1-c1ccccc1 | . | . | . | . | . | .
C(=C/c1ccnc2nc(SC/C=C/c3ccccc3)nn12)/c1ccccc1 | ? | . | 16µM | . | ? | .
Cn1c(N/N=C/c2c[nH]c3ccccc23)nc2ccccc21 | ? | ? | . | . | ? | .
C=CC[C@H](CC(=O)N(CCO)Cc1ccccc1)C(=O)N[C@@H](COC(=O)[C@@H](CC=C)Cc1ccc(F)cc1)Cc1c[nH]c2ccccc12 | 18.4µM | . | . | . | 20.6µM | .
COc1cccc(/C=N/NC(=O)CNC(=O)COc2ccccc2)c1O | . | . | . | . | 3.26µM | .
COCCNc1nnc(SCC(=O)Nc2cc(-c3ccccc3)nn2-c2ccccc2)s1 | . | . | 16µM | . | . | .
Cc1ccccc1/C=N/Nc1ccnc2cc(Cl)ccc12 | 18.4µM | ? | 16.4µM | . | ? | .
C=C1C(=O)OC2C=C(CO)C3OC3C3OC3(C)CC(OC(=O)/C(=C/C)COC(C)=O)C12 (stereo not given) | 2.1µM | ? | . | . | 0.82µM | .
COc1cc(=O)n2c(c1C(=O)NCc1ccco1)CCN(Cc1ccc3ccccc3c1)CC2 | / | / | / | . | / | /
Cc1ccccc1Cn1cnc2c(NS(C)(=O)=O)c(C)c(C)cc21 | ? | ? | 16µM | . | . | .
O=C(Nc1ccc2ccccc2c1)c1ccccc1Cl | / | . | . | . | / | /
Cc1cccc2c(C(=O)N3CCN(C(=O)c4ccco4)CC3)cc(-c3cccc(Br)c3)nc12 | 18µM | ? | 9.2µM | . | ? | .
CN1C(=O)N(C)C2(c3ccccc3)NC(=O)NC12c1ccccc1 (stereo not given) | . | . | . | . | . | .
Cc1ccc(-c2noc(CN(C(=O)c3ccc(C(C)(C)C)cc3)C(C)C)n2)cc1 | / | . | . | . | / | /
C=CC(=O)N=c1sc2ccccc2n1-c1ccccc1 | ? | 14.6µM | 7.31µM | . | 3.26µM | .
O=C(OCC(=O)c1c[nH]c2ccccc12)c1cc2ccccc2cc1O | 12µM | . | ? | ? | . | .
CC1=Nc2cc(C(=O)NC3CCCC3)ccc2Sc2ccc(Cl)cc21 | / | 3.26µM | 3.66µM | . | / | /
SMILES | MCF10A rerep | KB-3-1 tox | KB-V1 MDR tox | PINK1 expr mod | SW480 rereplic | TSG101-PTAP inh
Cc1cc(=O)n(Cc2cccc(Br)c2)c2c1c(C)nn2-c1ccccc1 | / | . | ? | . | / | /
O=C(COc1ccc(-n2ccnc2)cc1)Nc1cccc(Cl)c1 | . | ? | 5.8µM | . | . | .
CC(C)c1cc(-c2nc(-c3ccc(Cl)cc3)no2)n[nH]1 | / | . | . | . | / | /
c1coc(CNc2nc[n+]3c4c2ncn4CC3)c1 | / | / | / | . | / | /
Cc1ccc(C)c(N2CCN(C(=O)C3CCCN(S(=O)(=O)c4ccc5c(c4)oc(=O)n5C)C3)CC2)c1 (stereo not given) | / | . | . | . | / | /
CC(NC(=O)c1ccco1)c1nnc2n1CCN(Cc1ccc(Cl)cc1)CC2 (stereo not given) | / | / | / | . | / | /

Source: PubChem
